Consider 2 molecules from PubChem BioAssay (EPA / NIEHS).

The source made the active and inactive calls. Rule for the calls: active = hit-call score of the fitted dose curve at least 0.9, where 1 is the maximum; inactive = score below 0.9.

What all share (conditions): mRNA level, 48 h; actives raise or lower the signal
Read-out in one test: CYP4A11 (gene 1579)
As to the kind of experiment: LTEA_HepaRG_CYP4A11: Life Technologies and Expression Analysis (LTEA) Assay for CYP4A11 using HepaRG (AID 2283486). An outline of the steps:
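Human hepatic HepaRG cultures receive duplicate 48 h exposures across a concentration-response series topping at 100 uM. Expression changes in CYP4A11 are measured by qRT-PCR relative to DMSO controls.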

Read-out in test [1]: DNA damage-inducible transcript 3 (DDIT3), DDIT3 (gene 1649)
The test is described as follows: LTEA_HepaRG_DDIT3: Life Technologies and Expression Analysis (LTEA) Assay for DNA damage-inducible transcript 3 (DDIT3) using HepaRG (AID 2283488). An outline of the steps:
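Differentiated human HepaRG cells in serum-free induction medium were exposed in duplicate for 48 h to 8 concentrations (top 100 uM, half-log steps, 0.5% DMSO). DDIT3 mRNA measured by TaqMan qRT-PCR, normalized to ACTB/GAPDH/POLR2A; bidirectional fit versus DMSO.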

Read-out in test [2]: Pro-epidermal growth factor (Homo sapiens) (UniProt P01133)
As to the kind of experiment: LTEA_HepaRG_EGF: Life Technologies and Expression Analysis (LTEA) Assay for Epidermal growth factor (EGF) using HepaRG (AID 2283489). An outline of the steps: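 Concentration-response mRNA assay: HepaRG cells dosed 48 h (max 100 uM, 0.5% DMSO), EGF measured by qRT-PCR and normalized to ACTB/GAPDH/POLR2A.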

Read-out in test [3]: Early growth response protein 1 (EGR1) transcription factor, EGR1 (gene 1958)
As to the kind of experiment: LTEA_HepaRG_EGR1: Life Technologies and Expression Analysis (LTEA) Assay for Early growth response protein 1 (EGR1) transcription factor using HepaRG (AID 2283490). An outline of the steps:
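Read-out is EGR1 mRNA level by qRT-PCR, normalized to three housekeeping genes and analysed for gain or loss of signal against 0.5% DMSO. Source cells: human HepaRG, treated 48 h at up to 100 uM in half-log dilutions.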

Read-out in test [4]: Ezrin (EZR), EZR (gene 7430)
The test is described as follows: LTEA_HepaRG_EZR: Life Technologies and Expression Analysis (LTEA) Assay for Ezrin (EZR) using HepaRG (AID 2283491). An outline of the steps:
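EZR transcript levels came from Fluidigm qRT-PCR and were normalized to three housekeeping genes after 48 h chemical exposure of HepaRG cells. Dosing used an 8-point half-log series with a 100 uM top concentration in 0.5% DMSO, tested in duplicate; both directions were fitted versus vehicle.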

Read-out in test [5]: Cytochrome P450 3A7 (Homo sapiens) (UniProt P24462)
As to the kind of experiment: LTEA_HepaRG_CYP3A7: Life Technologies and Expression Analysis (LTEA) Assay for CYP3A7 using HepaRG (AID 2283492). Summed up: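 qRT-PCR of CYP3A7 in HepaRG lysates after 48 h treatment; concentration-response (8 points, max 100 uM) analysed bidirectionally relative to 0.5% DMSO controls.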

Read-out in another test: CYP3A5 (gene 1577)
The test is described as follows: LTEA_HepaRG_CYP3A5: Life Technologies and Expression Analysis (LTEA) Assay for CYP3A5 using HepaRG (AID 2283493). Summed up:
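Differentiated HepaRG cells in serum-free induction medium were dosed 48 h with test chemicals (8-point half-log series, top 100 uM, 0.5% DMSO, duplicate). CYP3A5 mRNA measured by qRT-PCR, normalized to ACTB, GAPDH, POLR2A; bidirectional fit versus DMSO.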

Read-out in test [6]: Fatty Acid-Binding Protein 1 (FABP1), FABP1 (gene 2168)
The test is described as follows: LTEA_HepaRG_FABP1: Life Technologies and Expression Analysis (LTEA) Assay for Fatty Acid-Binding Protein 1 (FABP1) using HepaRG (AID 2283494). An outline of the steps:
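HepaRG, 48 h post-plating switched to serum-free induction medium, then dosed 48 h (duplicate, 8 pts, ≤100 uM, 0.5% DMSO). RNA → Fluidigm TaqMan qRT-PCR, FABP1 normed to ACTB/GAPDH/POLR2A. Bidirectional curve fit vs DMSO.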

Read-out in test [7]: Cytochrome P450 4A22 (Homo sapiens) (UniProt Q5TCH4)
The test is described as follows: LTEA_HepaRG_CYP4A22: Life Technologies and Expression Analysis (LTEA) Assay for Cytochrome P450 4A22 (CYP4A22) using HepaRG (AID 2283495). An outline of the steps: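 Concentration-response (8 points, max 100 uM, 0.5% DMSO) in human HepaRG liver cells after 48 h exposure. CYP4A22 mRNA by TaqMan qRT-PCR with housekeeping-gene normalization.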

Read-out in test [8]: Cytochrome P450 7A1 (Homo sapiens) (UniProt P22680)
As to the kind of experiment: LTEA_HepaRG_CYP7A1: Life Technologies and Expression Analysis (LTEA) Assay for Cytochrome P450 7A1 (CYP7A1) using HepaRG (AID 2283496). Summed up: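 Gene expression endpoint in human HepaRG liver cells treated for 48 h with test chemicals (up to 100 uM, 0.5% DMSO). Values come from bidirectional concentration-response fitting versus DMSO.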

Read-out in test [9]: Glutathione S-Transferase (GSTA2), GSTA2 (gene 2939)
As to the kind of experiment: LTEA_HepaRG_GSTA2: Life Technologies and Expression Analysis (LTEA) Assay for Glutathione S-Transferase (GSTA2) using HepaRG (AID 2283497). Summed up:
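HepaRG, 48 h dosing, 8-pt half-log CRC from 100 uM, 0.5% DMSO vehicle, n=2; RNA → Fluidigm TaqMan qRT-PCR; GSTA2 vs ACTB/GAPDH/POLR2A; gain/loss fit vs DMSO.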

Read-out in test [10]: growth arrest and DNA damage 45 (GADD45G), GADD45G (gene 10912)
The test is described as follows: LTEA_HepaRG_GADD45G: Life Technologies and Expression Analysis (LTEA) Assay for growth arrest and DNA damage 45 (GADD45G) using HepaRG (AID 2283499). An outline of the steps: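 Concentration-response in HepaRG: 48 h dosing, 0.5% DMSO, highest level 100 uM. GADD45G expression by qRT-PCR, normalised to endogenous controls; bidirectional fit to DMSO.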

Read-out in test [11]: Glutamate-cysteine ligase regulatory (GCLM), GCLM (gene 2730)
As to the kind of experiment: LTEA_HepaRG_GCLM: Life Technologies and Expression Analysis (LTEA) Assay for Glutamate-cysteine ligase regulatory (GCLM) using HepaRG (AID 2283500). An outline of the steps:
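Differentiated human HepaRG cells exposed 48 h in serum-free induction medium to 8-point half-log concentrations (top 100 uM, 0.5% DMSO), in duplicate. GCLM mRNA quantified by qRT-PCR, normalized to ACTB, GAPDH, POLR2A; bidirectional fitting versus DMSO.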

Read-out in test [12]: Heat shock 70 kDa protein 1 (HSPA1A), gene 3303
As to the kind of experiment: LTEA_HepaRG_HSPA1A: Life Technologies and Expression Analysis (LTEA) Assay for Heat shock 70 kDa protein 1 (HSPA1A) using HepaRG (AID 2283502). Summed up: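 Differentiated human HepaRG cells in serum-free induction medium were exposed in duplicate for 48 h to eight concentrations (top 100 uM, half-log steps, 0.5% DMSO). HSPA1A mRNA was quantified by qRT-PCR, normalized to ACTB, GAPDH and POLR2A, and fitted bidirectionally against DMSO.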

Read-out in test [13]: Hypoxia-inducible factor 1-alpha (Homo sapiens) (UniProt Q16665)
As to the kind of experiment: LTEA_HepaRG_HIF1A: Life Technologies and Expression Analysis (LTEA) Assay for Hypoxia-inducible factor 1 (HIF1A) Trancription factor using HepaRG (AID 2283503).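 Note: HIF1A transcript by TaqMan qRT-PCR normalized to ACTB GAPDH and POLR2A.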 Summed up:
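HepaRG, 48 h exposure, 8-pt half-log series from 100 uM, 0.5% DMSO vehicle, duplicates. Readout: HIF1A transcript by qRT-PCR (Fluidigm array), housekeeping-normalised. Bidirectional curve fit vs DMSO baseline.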

Read-out in test [14]: 3-Hydroxy-3-Methylglutaryl-CoA Synthase 2 (HMGCS2), HMGCS2 (gene 3158)
The test is described as follows: LTEA_HepaRG_HMGCS2: Life Technologies and Expression Analysis (LTEA) Assay for 3-Hydroxy-3-Methylglutaryl-CoA Synthase 2 (HMGCS2) using HepaRG (AID 2283504). An outline of the steps:
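This steatosis marker was read as HMGCS2 mRNA change in HepaRG cells treated 48 h with up to 100 uM chemical. Normalisation used housekeeping genes; activity in either direction was fitted relative to 0.5% DMSO vehicle.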

Read-out in another test: HGF (gene 3082)
As to the kind of experiment: LTEA_HepaRG_HGF: Life Technologies and Expression Analysis (LTEA) Assay for Hepatocyte Growth Facto (HGF) using HepaRG (AID 2283505). An outline of the steps:
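Using HepaRG monolayers kept in 0.5% DMSO, chemicals were tested in duplicate over eight half-log concentrations from 100 uM for 48 h. Endpoint: HGF mRNA change relative to DMSO, normalized to ACTB/GAPDH/POLR2A.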

Read-out in test [15]: Cytochrome P450 3A4 (Homo sapiens) (UniProt P08684)
As to the kind of experiment: LTEA_HepaRG_CYP3A4: Life Technologies and Expression Analysis (LTEA) Assay for CYP3A4 using HepaRG (AID 2283487). Summed up: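 Differentiated HepaRG cells, plated 48 h, then dosed 48 h in serum-free induction medium with 0.5% DMSO, 8 half-log concentrations up to 100 uM, duplicate. CYP3A4 mRNA by qRT-PCR, normalized to ACTB/GAPDH/POLR2A; bidirectional fit versus DMSO.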

Read-out in test [16]: Glutathione S-transferase M3 (GSTM3), GSTM3 (gene 2947)
As to the kind of experiment: LTEA_HepaRG_GSTM3: Life Technologies and Expression Analysis (LTEA) Assay for Glutathione S-transferase M3 (GSTM3) using HepaRG (AID 2283501). An outline of the steps: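 Expression of GSTM3 is determined by qRT-PCR in human liver HepaRG cells treated 48 h with an 8-point half-log range from 100 uM in 0.5% DMSO.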

Chain of Hypoxia-inducible factor 1-alpha (Homo sapiens) (Q16665 whole entry, looked up): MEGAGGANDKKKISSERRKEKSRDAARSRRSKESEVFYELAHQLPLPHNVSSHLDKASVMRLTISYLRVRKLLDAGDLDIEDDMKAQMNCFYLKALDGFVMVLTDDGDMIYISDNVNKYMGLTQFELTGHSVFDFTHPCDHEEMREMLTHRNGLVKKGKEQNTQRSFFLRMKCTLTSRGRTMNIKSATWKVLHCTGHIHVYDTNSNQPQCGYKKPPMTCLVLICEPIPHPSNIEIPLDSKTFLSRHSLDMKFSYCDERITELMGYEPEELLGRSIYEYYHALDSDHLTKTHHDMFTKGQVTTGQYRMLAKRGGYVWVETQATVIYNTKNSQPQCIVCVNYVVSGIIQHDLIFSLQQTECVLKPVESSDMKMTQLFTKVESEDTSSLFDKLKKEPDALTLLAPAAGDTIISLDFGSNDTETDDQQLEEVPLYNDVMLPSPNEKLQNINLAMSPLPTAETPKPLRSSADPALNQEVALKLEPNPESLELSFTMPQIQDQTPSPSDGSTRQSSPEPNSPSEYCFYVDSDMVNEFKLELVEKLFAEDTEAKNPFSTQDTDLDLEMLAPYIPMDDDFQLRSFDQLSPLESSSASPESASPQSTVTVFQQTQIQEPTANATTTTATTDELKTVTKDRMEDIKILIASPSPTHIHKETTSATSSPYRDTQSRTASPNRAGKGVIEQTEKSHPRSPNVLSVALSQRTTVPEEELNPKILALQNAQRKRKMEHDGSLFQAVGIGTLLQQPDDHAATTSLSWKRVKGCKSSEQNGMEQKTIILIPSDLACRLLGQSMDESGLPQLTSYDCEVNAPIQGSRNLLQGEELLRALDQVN
Chain of Cytochrome P450 3A7 (Homo sapiens) (P24462 whole entry, looked up): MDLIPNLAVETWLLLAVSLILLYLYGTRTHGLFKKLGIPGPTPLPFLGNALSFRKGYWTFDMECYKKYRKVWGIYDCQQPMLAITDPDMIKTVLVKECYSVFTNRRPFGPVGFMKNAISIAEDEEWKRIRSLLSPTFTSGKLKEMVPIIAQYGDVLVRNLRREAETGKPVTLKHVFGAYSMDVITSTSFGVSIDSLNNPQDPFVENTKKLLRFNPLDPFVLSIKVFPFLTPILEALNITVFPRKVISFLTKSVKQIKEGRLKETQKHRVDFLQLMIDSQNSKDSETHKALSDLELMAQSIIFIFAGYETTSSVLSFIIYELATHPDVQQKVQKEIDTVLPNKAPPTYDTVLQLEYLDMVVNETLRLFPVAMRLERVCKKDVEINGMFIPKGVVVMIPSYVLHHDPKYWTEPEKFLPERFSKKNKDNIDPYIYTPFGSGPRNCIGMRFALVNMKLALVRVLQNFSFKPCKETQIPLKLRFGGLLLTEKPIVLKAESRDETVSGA
Chain of Cytochrome P450 3A4 (Homo sapiens) (P08684 whole entry, looked up): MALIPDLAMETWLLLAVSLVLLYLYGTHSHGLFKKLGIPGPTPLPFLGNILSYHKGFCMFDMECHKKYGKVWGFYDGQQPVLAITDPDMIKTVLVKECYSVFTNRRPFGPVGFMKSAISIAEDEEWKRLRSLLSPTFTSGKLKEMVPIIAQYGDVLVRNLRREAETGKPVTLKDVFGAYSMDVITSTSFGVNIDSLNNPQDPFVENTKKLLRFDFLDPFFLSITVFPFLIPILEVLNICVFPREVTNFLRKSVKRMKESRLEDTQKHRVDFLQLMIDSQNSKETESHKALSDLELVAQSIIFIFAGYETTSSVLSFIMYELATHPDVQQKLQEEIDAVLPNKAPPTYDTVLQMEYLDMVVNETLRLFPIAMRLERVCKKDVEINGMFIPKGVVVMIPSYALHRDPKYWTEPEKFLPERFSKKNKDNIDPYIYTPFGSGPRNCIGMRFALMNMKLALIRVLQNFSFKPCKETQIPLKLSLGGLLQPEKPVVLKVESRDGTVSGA

One may read the AC50 as the concentration giving half of the maximal activity seen. Take `ClC1=C(Cl)[C@]2(Cl)[C@@H]3[C@@H]4C[C@@H]([C@H]5O[C@@H]45)[C@@H]3[C@@]1(Cl)C2(Cl)Cl`: the AC50 with CYP4A11 (gene 1579) is 31.5 µM (active); in test [1] it was 62.8 µM (active); in test [6] it was 0.0265 µM (active); in test [7], 34.2 µM (active); in test [8] it was 0.0248 µM (active); in test [9], 50 µM (active). Also, the AC50 is 0.0315 µM (active) in test [13] and 50 µM (active) in [14]. In addition, the result (in test [2]; in [3]; in test [4]; in test [5]; with CYP3A5 (gene 1577); in test [10]) was inactive. Besides, the molecule was called inactive (in [11]; in test [12]; with HGF (gene 3082)).

For `CC(c1ccc(O)cc1)(c1ccc(O)cc1)c1ccc(O)cc1`, the molecule was called inactive (with CYP4A11 (gene 1579); in test [1]; in [2]; in [7]; in test [11]; in test [16]). For the same molecule, the result in test [12] and in test [13] was inactive. The AC50 in test [15] is 23.6 µM (active); in test [3], 81 µM (active); in test [4], 38.7 µM (active); in test [5] it was 20.7 µM (active); with CYP3A5 (gene 1577), 37.1 µM (active); in test [6], 75.8 µM (active). Further, the AC50 in test [8] is 67 µM (active); in test [9] it was 37.3 µM (active); in test [14], 85.1 µM (active); with HGF (gene 3082), 25.1 µM (active).
